For seven compounds, growth results are on record in PubChem BioAssay (NCI).

The structures appear in SMILES notation. This is part of a sample that, as a whole, favours compounds with a hit. Of some 83,000 tested, about 20% had one in any assay.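 96-well plates, one dose, 48 hours. Percent growth reported; active if below 10.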 Unmarked numbers belong to inactive results. Calls of active or inactive are those of the source.

What all share (experiment): NCI-60 one-dose screen, 48 h (100 = growth as untreated, 0 = no growth, -100 = all killed)
What all share (details): 10 µM unless noted

Test [1] concerns HCT-15 colon.
Test [2] relates to HT29 colon.
The subject of test [3] is SNB-75 CNS.
The subject of test [4] is SNB-19 CNS.
The subject of test [5] is U251 CNS.
Test [6] deals with PC-3 prostate.
Test [7] relates to SK-MEL-5 melanoma.
In test [8] the test system is UACC-62 melanoma.
For test [9], the system named is LOX IMVI melanoma.
The test system of test [10] is SK-MEL-28 melanoma.
In test [11] the test system is SK-MEL-2 melanoma.
Test [12] relates to EKVX NSCLC.
In test [13] the test system is SN12C renal.
Test [14] has as its system UO-31 renal.
Test [15] has as its system TK-10 renal.
The test system of test [16] is ACHN renal.
Test [17] has as its system CAKI-1 renal.
Test [18] concerns A498 renal.
In test [19] the test system is CCRF-CEM leukemia.
In test [20] the test system is MOLT-4 leukemia.

On to `Cc1cc(C(NC(=O)CCCCCNc2cccc3c2C(=O)N(C2CCC(=O)NC2=O)C3=O)c2ccc3c(c2)OC(F)(F)O3)c(O)c2ncccc12` (stereo not given), for which the growth in test [1] was 72.2%; in test [2], 71.8%; in test [3] it was 50.8%; in test [4], 51.6%; in [5] it was 33.6%; in [6] it was 32.3%. The growth is 37% in test [7]; 63.3% in [8]; 57.9% in test [9]; 81% in test [10]; 62.6% in test [11]; 71.3% in test [12]. In addition, the growth in test [13] is 49.9%; in test [14] it was 77.2%; in test [15] it was 93.8%; in test [16], 63.5%; in test [17], 50%; in test [18] it was 95.1%. Moreover, the growth was 38.6% in [19] and 42.5% in test [20].
Take `Cn1ccnc1C(=O)/C=C/c1ccc(NC(=O)c2c(F)c(F)c(F)c(F)c2F)cc1`: the growth in [1] was 85.9%; in [2] it was 112%; in test [3], 103%; in test [4], 98.3%; in test [5], 99%; in [6], 100%. Besides, the growth is 91.2% in test [7]; 97.2% in test [8]; 81.6% in test [9]; 105% in test [10]; 112% in test [11]; 99.7% in test [12]. Besides, the growth in test [13] was 101%; in [14], 79.7%; in [15], 133%; in [16] it was 101%; in [17], 107%; in test [18] it was 113%. The growth in test [19] is 86%; in [20] it was 85.2%.
As for `C#C[C@]1(O)CC[C@H]2[C@@H]3CC=C4c5sc(-c6ccc(C)cc6)nc5CC[C@]4(C)[C@H]3CC[C@@]21C`, the growth in test [1] was -2.81% (active); in [2] it was 98%; in [3], -8.57% (active); in [4], 10.9%; in [5], 8.46% (active); in [6], -19.9% (active). The growth in test [7] is -75.7% (active); in test [8], 2.15% (active); in test [9], -60.8% (active); in test [10], -57.2% (active); in test [11] it was -2.55% (active); in [12], 54%. The growth in test [13] is 59%; in test [14], -7.05% (active); in [15] it was 77.4%; in test [16], 21.5%; in [17], 8.16% (active); in [18], 113%. In addition, the growth was 6.48% (active) in [19] and -2.14% (active) in [20].
For `O=C1C(c2ccccc2)=C(N2CCc3ccccc32)OC1(Cl)Cl`, the growth in test [1] was 21.1%; in test [2], 37.4%; in test [3], 74.3%; in test [4], 84.9%; in test [5] it was 85.8%; in [6], 69.5%. Also, the growth in [7] was 99.8%; in [8], 81.4%; in test [9], 56.7%; in [10] it was 31.8%; in [11], 92.2%; in test [12] it was 76.3%. Further, the growth in test [13] is 77.5%; in [14] it was -23.6% (active); in [15], 27.6%; in [16], -63.8% (active); in test [17], 4.78% (active); in [18], 69.2%. For the same compound, the growth was -17.8% (active) in test [19] and 0.0776% (active) in test [20].
Take `CCCC(=O)NC(c1cccnc1)c1cc(C(C)(C)C)c2cccnc2c1O` (stereo not given): the growth is 35.4% in test [1]; 34% in test [2]; 37.4% in test [3]; 31.6% in test [4]; 18.6% in test [5]; 44.1% in [6]. Further, the growth in test [7] was -15.4% (active); in test [8], 7.53% (active); in test [9] it was 20.3%; in test [10], 24.6%; in test [11], 30.5%; in test [12], 21.7%. For the same compound, the growth in test [13] was 29.5%; in test [14], 13.6%; in [15], 42.3%; in [16], 12.1%; in [17] it was 16.2%; in test [18], 13.6%. The growth was 9.16% (active) in test [19] and 14.2% in [20].
`CC(C)(C)c1ccc(C(=O)Nc2sc3c(c2C(N)=O)CC/C(=N\O)C3)cc1`: the growth in test [1] is 10.4%; in test [2] it was 5.87% (active); in test [3], 44.2%; in [4] it was 26.7%; in test [5], 17.9%; in test [6], 18.7%. The growth in [7] was -29.4% (active); in [8], 12.7%; in [9] it was 3.93% (active); in test [10], 31.4%; in test [11], -3.77% (active); in test [12], 25.9%. For the same compound, the growth in test [13] was 21.5%; in [14], -33.7% (active); in test [15], 32%; in test [16] it was 12.2%; in test [17], 12.7%; in test [18] it was 34.6%. In addition, the growth in test [19] is 10.1%; in [20] it was 15%.
Take `COc1ccc(S(=O)(=O)NCCCNc2nccc(-c3[nH]c(-c4ccccc4)nc3-c3ccc(Cl)c(O)c3)n2)cc1`: the growth in test [1] is 93.7%; in [2] it was 73.8%; in [3] it was 108%; in test [4], 105%; in [5] it was 83.3%; in test [6], 66.4%. Further, the growth in test [7] was 56.9%; in test [8] it was 18.1%; in [9], 56.9%; in [10], 23.5%; in test [11] it was 15.4%; in [12], 113%. For the same compound, the growth in test [13] was 84.2%; in [14] it was 116%; in test [15], 126%; in test [16], 96.2%; in [17], 102%; in test [18], 116%. For the same compound, the growth in test [19] was 40.3%; in test [20], 51.2%.
